Five compounds from PubChem BioAssay AID720 (The Scripps Research Institute Molecular Screening Center, 2007) can be followed below.

About 140 (0.14%) of roughly 97,000 compounds were called active.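 The calls were made as follows: active = inhibition above the screen-wide mean inhibition plus 3 SD (cut at about 15% in these data); inactive = the rest.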 The entries come from a sample that favours actives as a whole.

Ephrin type-B receptor 4 (Homo sapiens), sequence (P54760 whole entry, looked up, the tested form may be a part): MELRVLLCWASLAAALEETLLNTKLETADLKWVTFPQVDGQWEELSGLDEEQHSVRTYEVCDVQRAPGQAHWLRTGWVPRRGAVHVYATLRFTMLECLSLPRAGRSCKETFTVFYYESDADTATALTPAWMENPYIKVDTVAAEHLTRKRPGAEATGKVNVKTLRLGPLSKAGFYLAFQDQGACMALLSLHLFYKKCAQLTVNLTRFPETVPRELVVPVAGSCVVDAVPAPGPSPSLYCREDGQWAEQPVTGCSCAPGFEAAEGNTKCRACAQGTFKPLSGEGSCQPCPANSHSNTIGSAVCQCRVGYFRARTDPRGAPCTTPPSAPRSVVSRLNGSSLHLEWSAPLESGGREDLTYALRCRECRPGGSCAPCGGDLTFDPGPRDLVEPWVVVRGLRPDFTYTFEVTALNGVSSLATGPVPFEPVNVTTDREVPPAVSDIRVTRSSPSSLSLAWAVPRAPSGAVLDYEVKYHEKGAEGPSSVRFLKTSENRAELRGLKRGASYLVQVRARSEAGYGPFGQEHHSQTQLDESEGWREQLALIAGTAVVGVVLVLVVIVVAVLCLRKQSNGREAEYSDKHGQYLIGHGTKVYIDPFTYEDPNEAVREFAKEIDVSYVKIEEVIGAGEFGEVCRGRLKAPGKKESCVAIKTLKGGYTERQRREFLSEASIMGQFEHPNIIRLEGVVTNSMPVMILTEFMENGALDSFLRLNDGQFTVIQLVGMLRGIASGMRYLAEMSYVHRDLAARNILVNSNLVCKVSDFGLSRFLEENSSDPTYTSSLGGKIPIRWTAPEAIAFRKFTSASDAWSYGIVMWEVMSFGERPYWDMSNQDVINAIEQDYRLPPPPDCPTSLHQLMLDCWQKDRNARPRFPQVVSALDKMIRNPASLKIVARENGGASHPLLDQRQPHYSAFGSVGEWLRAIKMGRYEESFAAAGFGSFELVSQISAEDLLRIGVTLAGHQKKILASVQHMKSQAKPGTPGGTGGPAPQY

The assay concerns the target Ephrin type-B receptor 4 (Homo sapiens) (UniProt P54760). As to the kind of experiment: blockers of EphB4 ligand binding – biochemical, TNYL-RAW peptide probe, fluorescence polarization, primary screen (AID 720).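 Also: 0% = DMSO wells and 100% = excess unlabeled TNYL-RAW peptide.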 The note with it: EphB4 LBD / TNYL-RAW-Alexa532 peptide, at 7 µM, hits give high values. (In fluorescence polarisation assays a small probe gives low polarisation when free and higher when bound to something large.)
The term inhibition denotes the relative decrease from the control value, in per cent. As for `CCc1cccc2c(C#N)cn(CC(=O)N3CCOCC3)c12`, the inhibition is 21.5% (active). The figure for `CCC(=O)CC(c1ccc([N+](=O)[O-])cc1)c1c(O)c2ccccc2oc1=O` (stereo not given) is 0.56% (inactive); for `CC(=O)Nc1ccccc1C(=O)OCC(=O)c1cccc2ccccc12` it is -0.92% (inactive); for `OC(Cn1c2ccccc2c2ccccc21)C[n+]1ccccc1` (stereo not given) it is -2.91% (inactive). In the case of `CC(=O)c1ccc(OC(NC(=O)Cc2ccccc2)C(Cl)(Cl)Cl)cc1` (stereo not given) it was 0.16% (inactive).
